Laboratory results taken from ChEMBL document CHEMBL3988442, “University of Dundee, Small-Polar-MMV Screening Library” (2021).
In all, about 38,000 compounds went through this assay and about 1,200 (3.2%) showed an effect of 50% or more. The median lay at about -58%. The sample holds strong results, similar compounds and a random draw of the others, so the mix is not that of the screen.

system: Plasmodium falciparum; test: Calibr Malaria Delayed Death Assay SOP; format: functional, organism-based; parameters: scale not given: in the data most compounds retested in dose-response had high values; conditions: concentration 4.99e-06 (unit not given; other assays of the set use mol/L)

| SMILES | Percent Effect [%] |
| --- | --- |
| CC1CCCN(CCCNC(=O)Cc2csc(-c3ccoc3)n2)C1 (stereo not given) | 9.027 |
| Cc1nn(CC(=O)N2CCN(Cc3cnn(C)c3C)CC2)cc1Cl | -81.13 |
| Nc1nc2c(c(NC(=O)Nc3cccc(Cl)c3)n1)CCCC2 | -1.173 |
| CCC(C)NC(=O)Cn1ncc2c1c(C)nn2CC (stereo not given) | -14.73 |
| Cc1nn(C)c(C)c1CCC(=O)N1CCc2sccc2C1 | -11.91 |
| CCN(CC)C(=O)C1CCCN(CC(=O)Nc2c(C)nn(CC)c2C)C1 (stereo not given) | -43.93 |
| COC1COC2(CCN(C(=O)c3ccc4ccccc4c3)CC2)C1 (stereo not given) | -205.6 |
| CC1=N[C@@]2(CC[C@@H]3CN(CC(=O)N(C)C)C[C@@H]32)C(=O)N1CC1CC1.O=C(O)C(F)(F)F | -113.5 |
| CCCOc1cc(C)ccc1NC(=O)NCCNC(=O)C(C)C | -67.23 |
| N#Cc1cccc(CN2CC[C@@H]3CN(c4ncccn4)CCO[C@@H]3C2)c1.O=C(O)C(F)(F)F | -75.88 |
| O=C(O)C(F)(F)F.c1cnc(N2CC[C@@H](OCC3CC3)[C@@H]2Cc2cccnc2)nc1 | -48.06 |
| COc1cc(CNc2ccc(C)c(Cl)c2)ccc1OCC(N)=O | -61.06 |
| CCc1ccccc1OCC(=O)N1CCOCC1c1ncon1 (stereo not given) | -47.11 |
| CCC(C)C(=O)N(CC(=O)OC)c1cccc(C)n1 (stereo not given) | -66.48 |
| Cc1csc2c(N3CCC(Cn4cc(C(C)(C)O)nn4)CC3)ncnc12 | -16.92 |
| CCc1ncnc2c1CCN(S(=O)(=O)CC)CC2 | -41.95 |
| CCOCC1CN(C(=O)Cc2ccccn2)Cc2cnn(CC)c21 (stereo not given) | -151.3 |
| COC(=O)[C@H](C)NC(=O)c1cnc(Cc2ccc(F)cc2)s1 | -108.7 |
| CC(C)[C@H](NC(=O)NC1CCS(=O)(=O)C1)C(=O)NCc1ccccc1 (stereo not given in full) | -124.5 |
| Cc1cccc(S(=O)(=O)NCC(C)N2CCN(C)CC2)c1Cl (stereo not given) | 80.79 |
| CC(C)CC(=O)N1CC[C@H]2N(C)CC[C@@]2(C(=O)Nc2cccnc2)CC1.O=C(O)C(F)(F)F.O=C(O)C(F)(F)F | 15.37 |
| O=C1OCCN1CCCN1CCCC1c1ccc(O)cc1 (stereo not given) | -1.685 |
| Fc1ccc(CN2CCCC3(CCN(Cc4ncc[nH]4)C3)C2)cc1F (stereo not given) | 59.25 |
| CCOC(C)c1nccn1CCC(=O)Nc1cc(C)on1 (stereo not given) | -31.31 |

| SMILES | Percent Effect [%] |
| --- | --- |
| COCC(=O)NCC[C@H]1CC(C)(C)Oc2ccccc21 | -148.4 |
| CC(C)C(=O)N1CCN(CC(O)c2cc(Cl)ccc2Cl)CC1 (stereo not given) | -47.78 |
| Cc1occc1C(=O)N1CCOCC2(CCN(C3CCOCC3)C2)C1.O=C(O)C(F)(F)F (stereo not given) | -32.59 |
| O=C(c1cscn1)N1CCCCC1c1nc2cc(F)ccc2[nH]1 (stereo not given) | -66.74 |
| CCC[C@H]1CN(S(=O)(=O)c2cc(C)ccc2F)C[C@@H]1N | 52.25 |
| Cc1ccc(-c2ccc(C3CNCCO3)nc2)cc1.Cl (stereo not given) | 82.68 |
| COCCCn1ccc(NC(=O)NCCCn2ccnc2)n1 | -63.56 |
| Cc1nnc(NC(=O)CN2CCCC(c3ccn[nH]3)C2)s1 (stereo not given) | 85.62 |
| CN1CCN(CC(NCc2ccc(F)cc2)c2ccccc2)CC1 (stereo not given) | -91.46 |
| CC(C)c1nc(CNC2CCCN(c3cccnn3)C2)no1 (stereo not given) | -23.44 |
| COc1cc2c(cc1CNC(=O)C(C)n1ccnc1C(C)C)OCCO2 (stereo not given) | 8.922 |
| Cl.Cl.O=C([C@H]1CCCN1)N1CC2(CCNCC2)c2cc(Cl)ccc21 | 58.74 |
| CN(CCc1ccccn1)Cc1nccn1Cc1ccccc1 | 56 |
| Cc1ncc(-c2ccnc(N3CCC[C@@H]3CO)n2)c(-c2cccnc2)n1 | -29.65 |
| CC(C)CC(CO)NS(=O)(=O)Cc1ccon1 (stereo not given) | -57.79 |
| CCCn1nccc1C(=O)Nc1nc(C)c(C)s1 | -95.22 |
| Cc1cc(=O)n2nc(Oc3cc(Cl)cc(Cl)c3)sc2n1 | -6.381 |
| Cc1ncsc1CN1C[C@@H]2CCCO[C@@H]2[C@H](Nc2ccccn2)C1.O=C(O)C(F)(F)F.O=C(O)C(F)(F)F | -27.39 |
| CCS(=O)(=O)NC1CCCN(c2cc(C)ccc2F)C1=O (stereo not given) | 0.205 |
| Cc1cnc(N2C(=O)CSC2c2cccs2)s1 (stereo not given) | -26.83 |
| CN(C)CCn1c(=O)n(C)c(=O)c2ccccc21.Cl | -12.02 |
| CC(NCCN1CCC(N(C)C)CC1)c1ccc(F)cc1N(C)C (stereo not given) | 55.63 |
| Cn1cc(C2(C)CN(Cc3ccc(Cl)c(F)c3)CCO2)cn1 (stereo not given) | -40.79 |
| O=S1(=O)CCN2C(=N1)Oc1ccc(S(=O)(=O)N3CCCC3)cc12 | -88.45 |

| SMILES | Percent Effect [%] |
| --- | --- |
| Cc1cc(C)n(CC(C)NCCN2CCc3ccccc32)n1 (stereo not given) | 52.4 |
| COc1ccc(O[C@H]2COCCN(Cc3c[nH]c4ccccc34)C2)cc1 | -21.41 |
| CC(C)N1CCC2(CC1)CC(=O)N(Cc1cc(F)cc(F)c1)C2 | 31.53 |
| CN(C)CC1(O)CCN(S(=O)(=O)c2ccc(Cl)cc2)C1 (stereo not given) | 40.17 |
| CN(C)c1cc(CNC(=O)c2n[nH]c(=O)c3ccccc23)ccn1 | -121.9 |
| CCN1CCC2(CC1)CC(CC(=O)N(C)C)c1ccc(F)cc12 (stereo not given) | -67.07 |
| COC(=O)N1CCCN(Cn2nc(C)c(Br)c2C)CC1 | -78.94 |
| CN(C)CCN1CC2(CCCN(c3ncc(Cl)cc3F)C2)CCC1=O (stereo not given) | 82.66 |
| CCc1ccc2nc(NCCCN(CCO)CCO)cc(C)c2c1 | 83.32 |
| N#CCCSc1nnc(Cc2ccccc2F)o1 | 0.1656 |
| Cc1nc(N(C)C)nc(-c2cccc(-c3ccn(CCCF)n3)c2)c1C | -133.9 |
| c1coc(CN2CCn3c(nc4ccccc43)C2)c1 | -138.4 |
| c1csc(C(CNCc2cccc3c2OCO3)N2CCOCC2)c1 (stereo not given) | 39.98 |
| CC(C)Oc1ccccc1-c1cc(CN)ccc1F | 60.74 |
| CC(C)c1nc(C2CCCN(c3nccc(C(F)(F)F)n3)C2)no1 (stereo not given) | -82.41 |
| O=C(NCc1ccccn1)[C@H]1COC[C@H]2CN(CC3CC3)C[C@H]21.O=C(O)C(F)(F)F.O=C(O)C(F)(F)F | -42.42 |
| Cn1cc(C2=CCN(CCCOc3ccc(C(N)=O)cc3)CC2)cn1 | -65.42 |
| O=C(O)C(F)(F)F.O=C(c1ccncc1F)N1CC[C@@H]2CN(c3ncccn3)CCO[C@@H]2C1 | -33.14 |
| C=C(C)COc1ccccc1CNCCc1c[nH]cn1 | 4.371 |
| CCC(=O)N1CCC2(CC1)CC(NC(=O)N(C)C)c1cc(C)ccc12 (stereo not given) | -96.24 |
| COc1ccccc1OCCC(=O)NC1CCc2nc(C)cn2C1 (stereo not given) | -82.15 |
| O=S1(=O)N=C(CSCc2ccccc2)Nc2ccccc21 | -68.12 |
| CCC1CN(C(=O)c2ccccc2C(C)=O)CCN1C(C)C (stereo not given) | -70.36 |
| CN(C)c1nc(N)nc(CN2CCCC2c2cccs2)n1 (stereo not given) | 52.44 |

| SMILES | Percent Effect [%] |
| --- | --- |
| CN(C)CCCNCC1CCOC(C)(C)C1 (stereo not given) | 16.23 |
| COc1ccccc1N1CCC(CNCc2c(C)nn(C)c2OC)C1 (stereo not given) | 51.83 |
| Cc1cc2nc(SCC(=O)N3CCOCC3)n(CC(C)C)c(=O)c2[nH]1 | -82.87 |
| Cn1cc(CN2CCC3(CCCCN3S(C)(=O)=O)CC2)cn1 | -156.9 |
| CC(C)CN1C(=O)CC[C@]12CC[C@@H](NC(=O)NCc1cccnc1)CC2.O=C(O)C(F)(F)F | -179.5 |
| CN(CCO)CC1COCCN1C(=O)C1CCCCC1.O=CO (stereo not given) | -110.9 |
| Cc1ccc(CNCc2c[nH]nc2C(C)(C)C)c(OC2CCOC2)c1 (stereo not given) | 54.5 |
| CN1CC[C@H](N(Cc2ccccc2)Cc2ccccc2)C[C@H](O)C1 | 71.85 |
| COc1ccc(C(=O)NCCN2CCC(c3cccs3)CC2)cc1OC | 29.34 |
| Cn1cnc(S(=O)(=O)N2C[C@@H]3CC[C@H](C2)N(Cc2ccccn2)C3)c1 | -132.7 |
| CCNC(=O)Cc1ccc(-c2cccc3c2CCNC3)cc1 | -6.885 |
| CC1(NC(=O)Cc2csc(-c3cccc(Cl)c3)n2)CCS(=O)(=O)C1 (stereo not given) | -114.6 |
| O=C(Cc1ccc2c(c1)OCCO2)NC1CCCC1 | -102.8 |
| Cc1cc2cccc(NC(=O)N3CCC(N(C)C)C3)c2o1 (stereo not given) | -83.5 |
| Cc1nc(NC(=O)NCCCN2CCC(C(N)=O)CC2)sc1C | -93.87 |
| COCCN1CCC2(CC1)CC(NCc1ccc(C)s1)c1ccccc12.O=C(O)C(F)(F)F.O=C(O)C(F)(F)F (stereo not given) | 76.07 |
| COCCn1ccc(=O)c(OCC(=O)Nc2cccc(OC)c2)c1C | -50.47 |
| CCC1=NN2C(=N)/C(=C\c3cccn3-c3ccc(Cl)cc3)C(=O)N=C2S1 | 17.01 |
| Cc1cccc(-c2nc(N)nc3c2CN(C(=O)C2CCCC2)C3C)c1 (stereo not given) | 35.57 |
| OC1(CN2CCOC(Cn3cncn3)C2)CCCCC1 (stereo not given) | -41.07 |
| CCc1ncc2c(n1)CN(CC(=O)Nc1ccncc1)CC2 | -164.3 |
| CC(C)N1CCO[C@@H]2CN(S(=O)(=O)c3cccs3)CC[C@@H]2C1.O=C(O)C(F)(F)F | 50.24 |
| Cc1noc(C)c1CN1CC2(CCN(Cc3c[nH]cn3)CC2)CC1=O | -101.4 |
